Consider 19 compounds from ChEMBL document CHEMBL3988442, “University of Dundee, Small-Polar-MMV Screening Library” (2021).

This assay concerns the target T1, Aspartate--tRNA(Asp/Asn) ligase (Mycobacterium tuberculosis (strain ATCC 25618 / H37Rv)) (UniProt P9WFW3).
T1 sequence (whole entry): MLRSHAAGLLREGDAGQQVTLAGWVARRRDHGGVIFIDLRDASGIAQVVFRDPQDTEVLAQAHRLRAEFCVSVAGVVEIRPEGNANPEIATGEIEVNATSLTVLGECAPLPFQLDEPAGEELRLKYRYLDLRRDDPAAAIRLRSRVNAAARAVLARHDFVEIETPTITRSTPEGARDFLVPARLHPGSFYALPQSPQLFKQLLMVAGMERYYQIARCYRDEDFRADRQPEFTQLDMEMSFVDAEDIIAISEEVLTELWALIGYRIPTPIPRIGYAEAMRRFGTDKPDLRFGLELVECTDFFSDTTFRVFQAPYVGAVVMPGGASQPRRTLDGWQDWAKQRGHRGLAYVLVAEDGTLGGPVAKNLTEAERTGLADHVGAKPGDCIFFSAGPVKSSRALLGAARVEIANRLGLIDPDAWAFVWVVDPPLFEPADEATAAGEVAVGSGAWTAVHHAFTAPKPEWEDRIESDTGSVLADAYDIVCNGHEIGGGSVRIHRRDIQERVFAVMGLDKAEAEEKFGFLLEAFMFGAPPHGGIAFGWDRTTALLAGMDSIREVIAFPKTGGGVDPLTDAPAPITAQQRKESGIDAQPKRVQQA
The assay can be described thus: Assay for Asp RNA synthetase-1 from Mycobacterium tuberculosis. The class given is functional. The arrangement: scale not given: in the data most compounds retested in dose-response had high values. The conditions noted are these: 30 µM.
Turning to `Cc1cccc(C(=O)NCc2ccc(S(N)(=O)=O)cc2)n1`, the Percent Effect is -0.577%. In the case of `O=C(NCCNc1cnccn1)N1CCN(Cc2cccnc2)CC1`, the Percent Effect was -4.35%. For the compound `COc1cccc2cc(CNC(=O)N3CCCC(O)C3)oc12` (centres undefined), the Percent Effect is -4.17%. Consider `CS(=O)(=O)N1CCCC12CCCN(S(=O)(=O)c1ccc(F)cc1)C2` (centres undefined), for which the Percent Effect is -6.05%.

In the case of `CN(Cc1cccs1)C(=O)CS(=O)(=O)Cc1ccc(Cl)c(Cl)c1`, the Percent Effect amounted to 3.86%. For the compound `Clc1ccc(OCCN2CCN(CCn3cncn3)CC2)cc1`, the Percent Effect is -1.39%. Regarding `O=C(Cc1csc(-c2ccco2)n1)N1CCN(c2cnccn2)CC1`, the Percent Effect is -2.43%.

With `CC(O)CN1CCN(C(=O)c2cccn2Cc2ccncc2)CC1` (centres undefined), the Percent Effect is -3.51%. With `O=C(CSc1ccccc1Cl)NS(=O)(=O)c1ccc2c(c1)OCCO2`, the Percent Effect is -8.39%. Consider `CCN(Cc1cccc2c1OCO2)C(=O)C(C)c1cccnc1` (centres undefined), for which the Percent Effect worked out at 1.18%.

Consider `O=C(Nc1cc(C(F)(F)F)c[nH]c1=O)N1CCCSCC1`, for which the Percent Effect came out at 5.77%. As to `CCO[C@@H]1CO[C@@]2(CCCN(C(=O)COc3ccccc3OC)C2)C1`, the Percent Effect was found to be 1.03%. As to `O=C(c1ccc(N2CCCC2)nn1)N1CCCC(n2cccn2)C1` (centres undefined), the Percent Effect stood at 3.23%. Regarding `Cc1cc(C)n(CCCNC(=O)[C@@H](C)NC(=O)OC(C)(C)C)n1`, the Percent Effect came to 2.46%. With `CCc1ncnc2c1CCN(Cc1ccccn1)CC2` the figure was 0.378%; with `Cc1nccn1-c1cccc(C2CCCN(C3CCCCC3)C2)n1` (centres undefined), -3.11%. The same measure for `CCN(Cc1cccc(Cl)c1)Cn1nc(C)c2c(C)onc2c1=O`: -2.62%; for `CNC(=O)c1ccc(C(=O)N2CCCC2c2cnn(C)c2)cn1` (centres undefined): -5.79%; for `CN1C(=O)CC(c2cnn(C)c2)C12CCN(C(=O)C1CC=CC1)CC2` (centres undefined): -2.73%.
